Compound activity as filed in PubChem BioAssay.
KLK7 zymogen act – proKLK7 (human) activation, primary screen; P49862; purified proKLK7, EDANS-DABCYL substrate fluorescence; 100% is mature enzyme control, 0% vehicle; activation, % at 7 µM; hit rate 0.9% among 370,000;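 active = activation above the mean of all tested compounds plus 3 SD, computed per campaign excluding outliers beyond control limits, cut at about 13% in these data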
PLCb3 inh – blocks human PLC-beta3 enzyme activity; Q01970; Purified PLC-beta3, fluorogenic substrate, fluorescence; inhibition, % at 12.2 µM; hit rate 0.18% among 370,000; AID 720704; in the data active = inhibition above about 11%;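 also: 0% = median of compound wells on plate and 100% = full blocker control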
ADAM10 inh – ADAM10 inhibition, QFRET primary screen | O14672 | inhibition, % at 7 µM | hit rate 0.62% among 370,000 | AID 720582 | recombinant ADAM10, EDANS/DABCYL FRET peptide cleavage, 3 h;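 active = inhibition above a per-campaign cutoff equal to the mean of compounds falling between control-based bounds plus 3 SD, cut at about 20% in these data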;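 also: 0% = DMSO wells while the 100% control is not disclosed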
Target sequence (O14672 214-748 limits assumed): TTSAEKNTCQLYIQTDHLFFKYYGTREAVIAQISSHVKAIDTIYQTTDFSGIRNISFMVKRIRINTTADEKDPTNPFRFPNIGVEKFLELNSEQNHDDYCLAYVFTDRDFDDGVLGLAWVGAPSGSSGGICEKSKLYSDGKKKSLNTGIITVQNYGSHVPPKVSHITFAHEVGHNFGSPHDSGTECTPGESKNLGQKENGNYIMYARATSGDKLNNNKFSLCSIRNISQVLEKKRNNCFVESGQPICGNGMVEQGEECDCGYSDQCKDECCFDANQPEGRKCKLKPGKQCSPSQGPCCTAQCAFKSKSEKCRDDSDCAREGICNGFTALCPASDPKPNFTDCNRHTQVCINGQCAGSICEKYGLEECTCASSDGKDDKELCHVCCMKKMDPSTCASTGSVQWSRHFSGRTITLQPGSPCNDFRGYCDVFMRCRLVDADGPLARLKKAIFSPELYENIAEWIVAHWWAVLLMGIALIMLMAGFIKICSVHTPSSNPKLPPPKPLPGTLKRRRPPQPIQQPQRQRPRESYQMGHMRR
ADAM17 inh – inhibitors of human ADAM17; P78536; recombinant ADAM17, EDANS/DABCYL FRET peptide cleavage; AID 720648; hit rate 0.83% among 370,000; inhibition, % at 6.95 µM;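 active = inhibition above the mean of compounds lying between control limits plus 3 SD, set per campaign, cut at about 8.5% in these data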;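 also: 0% = DMSO-only wells as the low control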
PLC-gamma1 inh – inhibitors of human phospholipase C gamma1. P19174. purified PLC-gamma1, fluorogenic substrate, fluorescence. inhibition, % at 12.2 µM. hit rate 0.84% among 370,000. AID 720700
PLCgamma1 ctr – counter-screen for PLC-beta3 inhibitors: inhibitors of human PLC-gamma1. purified PLC-gamma1, fluorogenic substrate, fluorescence. inhibition, % at 12.3 µM. shares compounds with PLC-gamma1 inh. hit rate 3.1% among 3,300
PLCbeta3 conf – human PLC-beta3 inhibition, confirmation; inhibition, % at 12.3 µM; hit rate 1% among 3,300; purified PLC-beta3, fluorogenic substrate fluorescence; shares compounds with PLC-gamma1 inh; in the data active = inhibition above about 11%
Numbers without * were called inactive; x = no result shown; ! = not confirmed by another sample. Most compounds without a hit are left out; they make up all but 2.9% or so of the library. Rule as the data show it, unless noted: active = inhibition above about 9.5%; inactive = the rest.

SMILES | KLK7 zymogen act | PLCb3 inh | ADAM10 inh | ADAM17 inh | PLC-gamma1 inh | PLCgamma1 ctr | PLCbeta3 conf
COc1ccc(N2C(=S)N=C(Nc3ccccc3)C23CCCCC3)cc1 | 0 | -3 | 7 | 1 | 15* | 0 | 4
COc1ccc(NC(=O)c2cc(-c3ccc(OC)c(OC)c3)on2)cc1OC | 0 | 10 | -1 | 3 | 10.0* | -155 | -194
CCCCn1c(N)c(N(CC)C(=O)c2ccccc2F)c(=O)[nH]c1=O | -1 | 6 | 3 | 1 | 12* | -3 | 1
Cc1cc(NC(=O)C2C3C(=O)N(Cc4ccc(Cl)cc4)C(C(=O)NCc4ccccc4)C34C=CC2(C)O4)no1 (stereo not drawn) | 0 | 13* | 10 | 7 | 10* | -4 | -2
CC(=O)Nc1ccc(N2C(=O)CSC2c2c(F)cccc2Cl)cc1 (stereo not drawn) | 0 | 14* | 15 | 1 | 8 | -2 | -2
O=C(C1CCCN1S(=O)(=O)c1ccc(Br)s1)N1CCN(c2ccccc2)CC1 (stereo not drawn) | 1 | -2 | -6 | -5 | 1 | x | x
COC(=O)[C@]12C[C@H](CC(=O)NCc3ccccc3)C(=O)N(Cc3ccco3)C1=C[C@H](C(C)(C)C)O[C@@H]2C | 0 | 0 | 2 | 3 | -1 | x | x
CC(C)C12CN3CC(C(C)C)(CN(C1)C3c1ccc3c(c1)OCO3)C2=O (stereo not drawn) | 0 | 12* | 2 | 6 | 7 | -6 | -2
Cn1cccc1C(=O)N1CCN(S(=O)(=O)c2ccccc2F)CC1 | 0 | 2 | -3 | -3 | -2 | x | x
C[C@@H]1CCCN1c1ccc2c(c1)O[C@H]1CCN(C1)S2(=O)=O | 0 | -3 | -3 | -1 | -2 | x | x
CCC[C@H]1[C@@H](OC(=O)NCc2ccccc2)CC[C@@]23CCCN2C(=O)CCC[C@@H]13 | x | -11 | -3 | -6 | 1 | x | x
CC(=O)Nc1ccc(NC(=O)CSc2nnc(NC(=O)c3ccccc3F)s2)cc1 | 0 | -3 | -10 | -3 | -4 | x | x
O=C1OCC(Cn2c3ccccc3c3ccccc32)O1 (stereo not drawn) | 1 | 2 | 7 | 7 | 11* | -8 | -6
COc1ccc(CNc2nc(NCc3ccc(OC)cc3)c3[nH]cnc3n2)cc1 | 0 | 9 | 10 | 3 | 12* | 0 | -2
Cc1ccc(-c2nc3ccsc3c(=O)[nH]2)cc1 | 1 | 6 | 6 | 3 | 10* | -3 | 0
CN(C)CCN(Cc1ccccc1)C(c1ccnc2ccccc12)c1nnnn1-c1ccc2c(c1)OCCO2 (stereo not drawn) | 0 | -6 | -16 | -5 | -4 | x | x
CCc1ccc(C(=O)NNC(=O)c2ccc(OCC(=O)N3CCOCC3)c(OC)c2)cc1 | 0 | -2 | -10 | 7 | 13* | 0 | 0
Cc1cc(=O)n2nc(N3CCCC(C(=O)NCc4ccccc4Br)C3)sc2n1 (stereo not drawn) | 1 | -7 | -5 | 1 | 12* | -3 | 1
Nc1ccc(O)c([N+](=O)[O-])c1 | 0 | 7 | 4 | -2 | 21* | 19* | 1
CCCCCCNC(=O)c1c(N)[nH]c(C(=O)c2ccccc2)c1-c1ccc(O)cc1 | x | -11 | -15 | -3 | 1 | x | x
O=C(CNC(=O)C1CCCCC1)Nc1cc(Cl)ccc1Cl | 0 | 8 | 10 | 3 | 11* | -2 | 3
O=C(Nc1ccc(Oc2ccccc2)nc1)C1CCCCN1Cc1ccco1 (stereo not drawn) | 0 | -5 | -5 | -5 | 2 | x | x
O=C(Nc1ncc2c(n1)CC(c1cccc(Cl)c1)CC2=O)c1ccco1 (stereo not drawn) | 0 | -4 | 1 | 4 | 19* | -7 | -2
Cc1ccc(C)c(NC(=O)CNS(=O)(=O)c2ccc3[nH]c(=O)oc3c2)c1 | 0 | 0 | -5 | -2 | 0 | x | x
